# Measurements: ChEMBL document CHEMBL1961873, “Compounds: GSK PKIS; Assays: Nanosyn kinase panel” (2012)
# Tests used:
# [1] = biological target: Sphingosine kinase 1 (Homo sapiens) (UniProt Q9NYA1); conditions: at 1 µM;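 further: mean SPHK1 inhibition value reported from the GSK PKIS kinase panel screen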
# [2] = biological target: T1, Sphingosine kinase 2 (Homo sapiens) (UniProt Q9NRA0); conditions: at 0.1 µM
# T1 sequence (whole entry): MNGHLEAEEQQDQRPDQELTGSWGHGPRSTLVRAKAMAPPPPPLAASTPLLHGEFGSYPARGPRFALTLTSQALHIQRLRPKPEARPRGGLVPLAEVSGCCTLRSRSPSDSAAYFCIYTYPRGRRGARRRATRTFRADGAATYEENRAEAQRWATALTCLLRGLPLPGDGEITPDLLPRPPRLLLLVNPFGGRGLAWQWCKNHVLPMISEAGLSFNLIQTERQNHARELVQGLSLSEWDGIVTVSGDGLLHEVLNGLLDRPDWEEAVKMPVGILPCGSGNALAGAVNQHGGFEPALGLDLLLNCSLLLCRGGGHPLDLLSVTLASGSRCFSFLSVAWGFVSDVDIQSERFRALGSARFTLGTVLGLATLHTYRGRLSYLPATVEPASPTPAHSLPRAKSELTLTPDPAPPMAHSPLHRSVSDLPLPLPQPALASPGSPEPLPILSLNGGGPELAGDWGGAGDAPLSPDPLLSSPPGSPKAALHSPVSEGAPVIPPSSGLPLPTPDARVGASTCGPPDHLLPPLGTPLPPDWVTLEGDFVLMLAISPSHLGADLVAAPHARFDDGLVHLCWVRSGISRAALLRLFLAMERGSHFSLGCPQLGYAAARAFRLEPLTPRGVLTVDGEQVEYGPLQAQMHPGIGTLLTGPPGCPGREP
# [3] = biological target: T1, Sphingosine kinase 2 (Homo sapiens); conditions: at 1 µM
# [4] = biological target: Casein kinase II subunit alpha (Homo sapiens) (UniProt P68400); conditions: at 0.1 µM
# [5] = biological target: Casein kinase II subunit alpha (Homo sapiens) (UniProt P68400); conditions: at 1 µM
# [6] = biological target: T2, Inhibitor of nuclear factor kappa-B kinase subunit alpha (Homo sapiens) (UniProt O15111); conditions: at 0.1 µM
# T2 sequence (whole entry): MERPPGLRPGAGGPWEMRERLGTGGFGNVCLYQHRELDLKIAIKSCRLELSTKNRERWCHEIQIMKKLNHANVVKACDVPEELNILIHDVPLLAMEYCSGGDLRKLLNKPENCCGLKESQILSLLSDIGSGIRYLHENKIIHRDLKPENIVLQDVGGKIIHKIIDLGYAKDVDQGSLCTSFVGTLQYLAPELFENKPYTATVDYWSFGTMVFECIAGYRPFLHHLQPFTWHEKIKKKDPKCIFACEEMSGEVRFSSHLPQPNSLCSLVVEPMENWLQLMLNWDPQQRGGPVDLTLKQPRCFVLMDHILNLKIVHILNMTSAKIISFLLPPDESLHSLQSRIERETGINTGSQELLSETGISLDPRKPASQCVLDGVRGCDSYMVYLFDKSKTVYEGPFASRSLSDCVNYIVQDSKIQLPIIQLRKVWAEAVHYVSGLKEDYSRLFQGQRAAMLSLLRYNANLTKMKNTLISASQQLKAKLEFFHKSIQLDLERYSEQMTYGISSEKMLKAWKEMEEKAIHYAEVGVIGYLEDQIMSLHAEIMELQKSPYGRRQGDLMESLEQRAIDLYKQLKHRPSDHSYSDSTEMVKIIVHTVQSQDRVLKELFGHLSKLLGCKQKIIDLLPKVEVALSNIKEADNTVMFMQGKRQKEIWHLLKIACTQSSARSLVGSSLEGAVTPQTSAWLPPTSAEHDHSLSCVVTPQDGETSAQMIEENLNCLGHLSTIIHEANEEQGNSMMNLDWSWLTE
# [7] = biological target: T2, Inhibitor of nuclear factor kappa-B kinase subunit alpha (Homo sapiens); conditions: at 1 µM
# [8] = biological target: T3, Inhibitor of nuclear factor kappa-B kinase subunit beta (Homo sapiens) (UniProt O14920); conditions: at 0.1 µM
# T3 sequence (whole entry): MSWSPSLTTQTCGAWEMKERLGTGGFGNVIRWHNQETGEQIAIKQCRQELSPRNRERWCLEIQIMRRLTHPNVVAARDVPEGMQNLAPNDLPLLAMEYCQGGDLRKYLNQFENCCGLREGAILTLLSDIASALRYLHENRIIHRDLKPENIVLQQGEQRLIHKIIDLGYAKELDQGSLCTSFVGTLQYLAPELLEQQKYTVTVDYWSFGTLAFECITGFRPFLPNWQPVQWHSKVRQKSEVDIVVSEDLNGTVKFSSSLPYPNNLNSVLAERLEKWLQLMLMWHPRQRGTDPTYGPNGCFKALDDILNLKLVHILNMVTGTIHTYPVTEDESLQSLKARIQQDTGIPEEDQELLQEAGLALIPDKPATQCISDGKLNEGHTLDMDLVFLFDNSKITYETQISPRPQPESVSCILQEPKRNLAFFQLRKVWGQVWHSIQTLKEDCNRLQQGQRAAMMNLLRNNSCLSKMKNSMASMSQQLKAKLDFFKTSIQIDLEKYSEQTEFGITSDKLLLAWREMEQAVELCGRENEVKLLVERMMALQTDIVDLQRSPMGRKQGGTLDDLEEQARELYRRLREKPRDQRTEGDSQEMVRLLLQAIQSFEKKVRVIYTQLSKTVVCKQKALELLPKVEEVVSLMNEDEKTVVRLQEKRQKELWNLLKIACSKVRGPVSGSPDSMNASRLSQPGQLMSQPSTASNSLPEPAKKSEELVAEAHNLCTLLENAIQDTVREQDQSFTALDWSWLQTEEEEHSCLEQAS
# [9] = biological target: T3, Inhibitor of nuclear factor kappa-B kinase subunit beta (Homo sapiens); conditions: at 1 µM
# [10] = biological target: T4, Inhibitor of nuclear factor kappa-B kinase subunit epsilon (Homo sapiens) (UniProt Q14164); conditions: at 0.1 µM
# T4 sequence (whole entry): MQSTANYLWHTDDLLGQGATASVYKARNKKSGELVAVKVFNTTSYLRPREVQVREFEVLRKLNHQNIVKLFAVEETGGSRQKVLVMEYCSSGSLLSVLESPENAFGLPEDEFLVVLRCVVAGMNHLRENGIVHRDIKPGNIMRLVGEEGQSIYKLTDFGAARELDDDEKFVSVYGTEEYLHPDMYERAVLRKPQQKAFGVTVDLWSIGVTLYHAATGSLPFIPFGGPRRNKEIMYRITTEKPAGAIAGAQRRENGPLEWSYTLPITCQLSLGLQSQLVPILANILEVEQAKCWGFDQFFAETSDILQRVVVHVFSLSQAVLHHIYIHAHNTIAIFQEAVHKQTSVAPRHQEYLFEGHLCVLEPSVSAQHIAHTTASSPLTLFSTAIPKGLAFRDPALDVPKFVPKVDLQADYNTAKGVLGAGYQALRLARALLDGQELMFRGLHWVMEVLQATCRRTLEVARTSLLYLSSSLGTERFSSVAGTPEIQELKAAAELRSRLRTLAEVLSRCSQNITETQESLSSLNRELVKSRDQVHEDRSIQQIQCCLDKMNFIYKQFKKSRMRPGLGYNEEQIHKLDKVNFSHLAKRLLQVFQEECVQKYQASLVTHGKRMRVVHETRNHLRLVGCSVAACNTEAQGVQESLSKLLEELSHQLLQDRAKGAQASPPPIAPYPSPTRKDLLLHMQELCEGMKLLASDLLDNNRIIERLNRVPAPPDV
# [11] = biological target: T4, Inhibitor of nuclear factor kappa-B kinase subunit epsilon (Homo sapiens); conditions: at 1 µM
# [12] = biological target: T5, Serine/threonine-protein kinase Nek1 (Homo sapiens) (UniProt Q96PY6); conditions: at 0.1 µM
# T5 sequence (whole entry): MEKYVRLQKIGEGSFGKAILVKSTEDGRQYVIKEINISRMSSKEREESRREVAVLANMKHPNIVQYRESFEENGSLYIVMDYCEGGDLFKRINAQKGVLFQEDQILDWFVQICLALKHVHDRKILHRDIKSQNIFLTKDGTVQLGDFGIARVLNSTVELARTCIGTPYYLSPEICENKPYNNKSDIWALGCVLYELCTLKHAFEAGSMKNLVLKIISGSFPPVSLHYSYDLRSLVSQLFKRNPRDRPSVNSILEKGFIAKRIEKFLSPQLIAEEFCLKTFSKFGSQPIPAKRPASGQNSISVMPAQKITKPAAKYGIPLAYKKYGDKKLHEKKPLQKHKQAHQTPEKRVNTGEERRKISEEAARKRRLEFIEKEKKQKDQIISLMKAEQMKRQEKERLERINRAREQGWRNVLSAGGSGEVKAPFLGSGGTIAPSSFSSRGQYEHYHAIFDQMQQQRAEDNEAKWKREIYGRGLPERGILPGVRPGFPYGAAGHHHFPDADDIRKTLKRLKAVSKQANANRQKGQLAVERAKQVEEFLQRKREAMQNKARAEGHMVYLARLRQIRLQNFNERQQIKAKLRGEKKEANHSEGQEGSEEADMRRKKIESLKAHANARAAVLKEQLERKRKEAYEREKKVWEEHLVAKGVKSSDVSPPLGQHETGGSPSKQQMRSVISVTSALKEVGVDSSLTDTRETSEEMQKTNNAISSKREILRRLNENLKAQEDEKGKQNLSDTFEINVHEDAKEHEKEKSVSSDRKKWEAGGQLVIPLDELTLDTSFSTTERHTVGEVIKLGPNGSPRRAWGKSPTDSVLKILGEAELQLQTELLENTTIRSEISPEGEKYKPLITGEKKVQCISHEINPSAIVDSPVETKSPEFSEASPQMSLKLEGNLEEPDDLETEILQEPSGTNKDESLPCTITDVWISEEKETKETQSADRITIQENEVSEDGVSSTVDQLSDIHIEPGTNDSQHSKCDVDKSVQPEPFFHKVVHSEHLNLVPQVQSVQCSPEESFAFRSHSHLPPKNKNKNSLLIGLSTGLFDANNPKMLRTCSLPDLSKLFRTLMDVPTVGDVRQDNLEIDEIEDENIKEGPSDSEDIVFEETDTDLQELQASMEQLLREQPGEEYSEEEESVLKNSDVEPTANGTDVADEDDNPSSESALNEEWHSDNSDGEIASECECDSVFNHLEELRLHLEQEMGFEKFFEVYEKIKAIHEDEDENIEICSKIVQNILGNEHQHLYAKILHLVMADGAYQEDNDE
# [13] = biological target: T5, Serine/threonine-protein kinase Nek1 (Homo sapiens); conditions: at 1 µM
# [14] = biological target: T6, Serine/threonine-protein kinase Nek2 (Homo sapiens) (UniProt P51955); conditions: at 0.1 µM
# T6 sequence (whole entry): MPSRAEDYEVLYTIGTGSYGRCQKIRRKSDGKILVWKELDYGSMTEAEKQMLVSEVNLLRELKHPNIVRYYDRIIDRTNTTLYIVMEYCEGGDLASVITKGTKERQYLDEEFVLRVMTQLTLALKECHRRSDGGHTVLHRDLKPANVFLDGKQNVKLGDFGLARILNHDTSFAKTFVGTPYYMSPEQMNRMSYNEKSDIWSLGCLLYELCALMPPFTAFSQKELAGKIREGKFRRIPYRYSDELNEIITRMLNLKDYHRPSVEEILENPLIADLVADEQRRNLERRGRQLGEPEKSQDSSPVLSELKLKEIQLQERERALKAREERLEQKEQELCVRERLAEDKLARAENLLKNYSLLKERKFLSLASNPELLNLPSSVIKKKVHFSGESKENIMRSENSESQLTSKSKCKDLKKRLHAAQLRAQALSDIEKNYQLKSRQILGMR
# [15] = biological target: T6, Serine/threonine-protein kinase Nek2 (Homo sapiens); conditions: at 1 µM
# [16] = biological target: Serine/threonine-protein kinase Nek6 (Homo sapiens) (UniProt Q9HC98); conditions: at 0.1 µM
# [17] = biological target: Serine/threonine-protein kinase Nek6 (Homo sapiens) (UniProt Q9HC98); conditions: at 1 µM
# [18] = biological target: Serine/threonine-protein kinase Nek7 (Homo sapiens) (UniProt Q8TDX7); conditions: at 0.1 µM
# [19] = biological target: Serine/threonine-protein kinase Nek7 (Homo sapiens) (UniProt Q8TDX7); conditions: at 1 µM
# [20] = biological target: T7, Serine/threonine-protein kinase Nek9 (Homo sapiens) (UniProt Q8TD19); conditions: at 0.1 µM;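 further: reported value is the mean percent inhibition of NEK9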
# T7 sequence (whole entry): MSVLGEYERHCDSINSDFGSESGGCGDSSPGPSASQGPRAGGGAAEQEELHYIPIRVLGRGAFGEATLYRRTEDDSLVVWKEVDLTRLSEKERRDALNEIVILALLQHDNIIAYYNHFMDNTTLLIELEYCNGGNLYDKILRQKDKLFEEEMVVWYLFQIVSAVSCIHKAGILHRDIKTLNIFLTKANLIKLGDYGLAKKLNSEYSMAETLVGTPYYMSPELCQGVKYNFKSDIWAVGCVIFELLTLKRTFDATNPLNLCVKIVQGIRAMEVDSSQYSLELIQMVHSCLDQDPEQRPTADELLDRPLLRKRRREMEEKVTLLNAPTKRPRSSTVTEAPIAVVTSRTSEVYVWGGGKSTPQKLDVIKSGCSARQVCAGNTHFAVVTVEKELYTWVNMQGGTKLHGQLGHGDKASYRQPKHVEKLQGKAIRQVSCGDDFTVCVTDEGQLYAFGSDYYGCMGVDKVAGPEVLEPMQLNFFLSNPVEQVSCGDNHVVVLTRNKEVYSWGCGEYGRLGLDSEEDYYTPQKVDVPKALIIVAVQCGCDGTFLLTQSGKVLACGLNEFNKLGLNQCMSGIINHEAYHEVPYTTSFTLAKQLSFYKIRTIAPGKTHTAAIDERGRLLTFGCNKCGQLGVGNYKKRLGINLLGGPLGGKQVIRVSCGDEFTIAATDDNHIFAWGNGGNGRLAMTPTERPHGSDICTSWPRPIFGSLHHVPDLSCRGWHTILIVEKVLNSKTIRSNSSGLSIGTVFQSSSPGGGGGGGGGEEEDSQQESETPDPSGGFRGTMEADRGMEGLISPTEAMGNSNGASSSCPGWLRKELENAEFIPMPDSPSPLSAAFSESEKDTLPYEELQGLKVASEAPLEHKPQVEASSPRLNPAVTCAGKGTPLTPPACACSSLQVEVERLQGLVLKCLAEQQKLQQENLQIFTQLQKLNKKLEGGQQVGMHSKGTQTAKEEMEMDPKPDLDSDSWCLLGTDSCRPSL
# Chain of Serine/threonine-protein kinase Nek6 (Homo sapiens) (Q9HC98 whole entry): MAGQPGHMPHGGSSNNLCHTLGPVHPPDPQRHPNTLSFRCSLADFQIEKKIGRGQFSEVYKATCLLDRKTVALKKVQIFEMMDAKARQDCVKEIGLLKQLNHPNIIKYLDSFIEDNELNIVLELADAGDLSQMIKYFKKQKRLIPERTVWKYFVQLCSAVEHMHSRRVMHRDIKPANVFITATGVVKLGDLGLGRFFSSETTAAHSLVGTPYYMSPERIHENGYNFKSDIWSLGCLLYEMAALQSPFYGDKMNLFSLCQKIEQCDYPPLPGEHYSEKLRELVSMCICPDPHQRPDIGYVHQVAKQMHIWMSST
# Chain of Casein kinase II subunit alpha (Homo sapiens) (P68400 whole entry, looked up): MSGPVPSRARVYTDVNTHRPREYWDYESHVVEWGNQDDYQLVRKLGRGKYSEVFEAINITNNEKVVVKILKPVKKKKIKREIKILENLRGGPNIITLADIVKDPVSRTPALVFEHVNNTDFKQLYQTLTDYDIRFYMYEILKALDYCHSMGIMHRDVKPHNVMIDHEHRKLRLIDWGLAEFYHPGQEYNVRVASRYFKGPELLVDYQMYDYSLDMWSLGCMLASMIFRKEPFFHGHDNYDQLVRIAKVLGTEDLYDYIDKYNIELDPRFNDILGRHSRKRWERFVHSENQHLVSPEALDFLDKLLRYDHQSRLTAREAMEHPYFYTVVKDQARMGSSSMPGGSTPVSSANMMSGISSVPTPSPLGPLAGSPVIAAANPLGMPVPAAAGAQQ
# Chain of Serine/threonine-protein kinase Nek7 (Homo sapiens) (Q8TDX7 whole entry, looked up): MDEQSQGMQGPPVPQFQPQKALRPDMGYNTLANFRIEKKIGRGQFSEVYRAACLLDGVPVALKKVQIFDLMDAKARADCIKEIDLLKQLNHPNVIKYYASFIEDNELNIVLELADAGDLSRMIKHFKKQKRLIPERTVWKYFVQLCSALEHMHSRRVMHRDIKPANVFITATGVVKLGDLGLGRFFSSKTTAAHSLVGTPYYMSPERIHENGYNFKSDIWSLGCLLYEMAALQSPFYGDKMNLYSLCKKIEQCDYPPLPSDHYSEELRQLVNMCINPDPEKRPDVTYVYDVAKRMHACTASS
# Chain of Sphingosine kinase 1 (Homo sapiens) (Q9NYA1 whole entry): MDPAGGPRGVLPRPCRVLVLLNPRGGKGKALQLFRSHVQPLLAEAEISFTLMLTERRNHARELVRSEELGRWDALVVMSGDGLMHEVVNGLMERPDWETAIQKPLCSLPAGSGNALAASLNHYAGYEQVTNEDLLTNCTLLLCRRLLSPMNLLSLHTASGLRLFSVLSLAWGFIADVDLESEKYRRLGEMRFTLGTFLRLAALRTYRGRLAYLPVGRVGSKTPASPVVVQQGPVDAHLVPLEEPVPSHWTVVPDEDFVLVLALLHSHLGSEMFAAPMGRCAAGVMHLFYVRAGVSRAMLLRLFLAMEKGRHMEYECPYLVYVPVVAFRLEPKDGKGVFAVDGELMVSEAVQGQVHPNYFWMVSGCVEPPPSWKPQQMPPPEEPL
compound,measurement,setting,value
CC1=C(C(=O)Nc2ccc3[nH]ncc3c2)C(c2ccc(F)cc2)NC(=O)N1 (stereo not given),inhibition,[1],-2.09%
same,inhibition,[2],-0.06%
same,inhibition,[3],-0.16%
same,inhibition,[4],1.87%
same,inhibition,[5],0.86%
same,inhibition,[6],0.45%
same,inhibition,[7],7.79%
same,inhibition,[8],1.68%
same,inhibition,[9],1.73%
same,inhibition,[10],1.7%
same,inhibition,[11],4.43%
same,inhibition,[12],2.09%
same,inhibition,[13],4.56%
same,inhibition,[14],3.07%
same,inhibition,[15],2.73%
same,inhibition,[16],0.8%
same,inhibition,[17],0.71%
same,inhibition,[18],3.54%
same,inhibition,[19],2.72%
same,inhibition,[20],2.85%
